Results on 14 molecules are retold here after PubChem BioAssay (NCI).

The panel holds about 83,000 compounds, 20% with a hit somewhere; the sample as a whole holds those more often.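 Treatment: one concentration, 48 hours, 96-well format. Scoring: percent growth, with anything below 10 considered active.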 Unmarked numbers belong to inactive results. Activity calls are given as the source filed them.

Test systems include NCI-H23 lung; NCI-H226 lung; NCI-H322M lung; HOP-62 NSCLC; NCI-H460 lung; HOP-92 NSCLC; NCI-H522 lung; A549/ATCC NSCLC; 786-0 renal; COLO 205 colon.
Test in all cases: NCI-60 one-dose screen, 48 h (100 = growth as untreated, 0 = no growth, -100 = all killed)
Common to all, as to details: 10 µM unless noted

In the case of `O=C(/C=C/c1ccc(Cl)cc1)c1ccc(NC(=O)N2CCN(c3cc4c(cc3F)c(=O)c(C(=O)O)cn4C3CC3)CC2)cc1`, the growth with NCI-H23 lung is 87.4%; in the assay on NCI-H226 lung, 89.4%; with NCI-H322M lung, 103%; in the assay with HOP-62 NSCLC it was 106%; in the assay on NCI-H460 lung it was 87.8%; in the assay on HOP-92 NSCLC, 92.9%. Also, the growth is 66.9% with NCI-H522 lung, 95.8% with A549/ATCC NSCLC, 86.5% in the assay with 786-0 renal and 115% in the assay with COLO 205 colon.
`O=C(/C(=C\c1ccc([N+](=O)[O-])cc1)S(=O)Cc1ccc(F)cc1)c1ccc(F)cc1` (centres undefined): the growth with NCI-H23 lung is 46.7%; in the assay on NCI-H226 lung, 77.9%; in the assay with NCI-H322M lung, 79.9%; in the assay on HOP-62 NSCLC, 38.1%; in the assay with NCI-H460 lung it was 30.9%; in the assay on HOP-92 NSCLC it was 65.2%. Further, the growth was -22.1% (active) with NCI-H522 lung, 79.9% in the assay with A549/ATCC NSCLC, -43.9% (active) in the assay on 786-0 renal and 8.65% (active) in the assay with COLO 205 colon.
Take `CCOC(=O)Oc1c(OC)cc(C(=O)c2ccc(OC)c(O)c2OC)cc1OC`: the growth with NCI-H23 lung is 37.8%; in the assay on NCI-H226 lung, 54.9%; in the assay on NCI-H322M lung, 46.1%; with HOP-62 NSCLC, 24%; in the assay on NCI-H460 lung, 8.66% (active); in the assay on HOP-92 NSCLC, 48.3%. In addition, the growth in the assay on NCI-H522 lung was 24%; in the assay with A549/ATCC NSCLC it was 25.7%; with 786-0 renal it was 21.2%; in the assay on COLO 205 colon, 89.6%.
Take `CCCOC(=O)N[C@H]1CCc2cc(OC)c(OC)c(OC)c2-c2ccc(SC)c(=O)cc21`: the growth is 35% in the assay on NCI-H23 lung; 13% in the assay on NCI-H226 lung; 32.7% in the assay with NCI-H322M lung; 39.3% in the assay on HOP-62 NSCLC; 0.992% (active) in the assay with NCI-H460 lung; 34.9% in the assay on HOP-92 NSCLC. Also, the growth in the assay on NCI-H522 lung is 21.5%; with A549/ATCC NSCLC, 22.6%; with 786-0 renal, 24.1%; in the assay on COLO 205 colon, 1.57% (active).
In the case of `CN1CCN(c2ccc(NC3=C(Cl)C(=O)c4ncccc4C3=O)cc2C(F)(F)F)CC1`, the growth was 58.7% in the assay on NCI-H23 lung; 102% with NCI-H226 lung; 98% in the assay with NCI-H322M lung; 114% in the assay on HOP-62 NSCLC; 101% in the assay on NCI-H460 lung; -76.4% (active) in the assay on HOP-92 NSCLC. Also, the growth is -49.8% (active) in the assay with NCI-H522 lung, 104% in the assay on A549/ATCC NSCLC, 82.6% in the assay on 786-0 renal and -16.7% (active) with COLO 205 colon.
As for `COc1cc(NC(C)CCCNC(=O)CCC(=O)NCCCNCCCCCCCCCCNCCCNC(=O)CCC(=O)NCCCC(C)Nc2cc(OC)cc3cccnc23)c2ncccc2c1` (centres undefined), the growth in the assay with NCI-H23 lung was 63.4% [8 µM]; in the assay on NCI-H226 lung, 58.6% [8 µM]; with NCI-H322M lung it was 32.1% [8 µM]; in the assay on HOP-62 NSCLC, 101% [8 µM]; with NCI-H460 lung, 81% [8 µM]; with HOP-92 NSCLC, 59% [8 µM]. The growth with NCI-H522 lung is 57.1% [8 µM]; with A549/ATCC NSCLC, 63.7% [8 µM]; in the assay on 786-0 renal, 92.5% [8 µM]; in the assay on COLO 205 colon it was 26.7% [8 µM].
Consider `Fc1ccc2c(-c3cncn3CCc3ccccc3)c[nH]c2c1`, for which the growth with NCI-H23 lung is 86.2%; with NCI-H226 lung, 75.9%; in the assay on NCI-H322M lung, 91.8%; in the assay with HOP-62 NSCLC, 87.4%; in the assay with NCI-H460 lung, 92.7%; in the assay with HOP-92 NSCLC, 65%. The growth is 82% in the assay with NCI-H522 lung, 87% in the assay on A549/ATCC NSCLC and 101% in the assay on COLO 205 colon.
`COc1ccc(C(=O)C2C(C#N)C(C#N)C3c4ccccc4C=CN23)cc1` (centres undefined): the growth with NCI-H23 lung was 83.3%; with NCI-H226 lung, 74.7%; with NCI-H322M lung it was 89%; in the assay on HOP-62 NSCLC, 92.9%; with NCI-H460 lung, 97.7%; in the assay on HOP-92 NSCLC, 85.9%. The figures for the growth with NCI-H522 lung, in the assay on A549/ATCC NSCLC and with COLO 205 colon were 71.9%, 87.2% and 107%, respectively.
In the case of `CCN(CC)c1ccc(/C=N/NC(=O)CSc2nc3ccccc3c(=O)n2Cc2ccc(S(N)(=O)=O)cc2)c(O)c1`, the growth is 39.6% in the assay on NCI-H23 lung; 31.1% in the assay with NCI-H226 lung; 27.1% in the assay on NCI-H322M lung; 21.2% with HOP-62 NSCLC; 6.78% (active) with NCI-H460 lung; 58.4% in the assay with HOP-92 NSCLC. For the same molecule, the growth in the assay with NCI-H522 lung was -26.1% (active); in the assay with A549/ATCC NSCLC, 29%; in the assay on 786-0 renal it was 32.6%; with COLO 205 colon it was -2.18% (active).
With `CCOC(=O)c1nc2c3ccccc3ccn2c1C(=O)OCC`, the growth is 96.9% in the assay on NCI-H23 lung; 97.2% in the assay on NCI-H226 lung; 95.1% in the assay with NCI-H322M lung; 102% in the assay on HOP-62 NSCLC; 118% in the assay with NCI-H460 lung; 103% with HOP-92 NSCLC. In addition, the values for the growth in the assay on NCI-H522 lung, in the assay with A549/ATCC NSCLC and in the assay on COLO 205 colon were 88.3%, 103% and 109%, respectively.
Take `COc1cc(OC)cc(C(=O)C[n+]2cccc3cc[nH]c32)c1`: the growth was 94.7% in the assay on NCI-H23 lung; 94.2% with NCI-H226 lung; 93.1% in the assay with NCI-H322M lung; 99.1% in the assay with HOP-62 NSCLC; 101% in the assay on NCI-H460 lung; 88.9% in the assay on HOP-92 NSCLC. In addition, the growth with NCI-H522 lung is 93%; with A549/ATCC NSCLC it was 97.6%; with COLO 205 colon, 107%.
Consider `CC(C)N1C(=O)S/C(=C2/SC(=O)N(C(C)C)C2=O)C1=O`, for which the growth with NCI-H23 lung was 93.8%; in the assay on NCI-H226 lung, 102%; in the assay on NCI-H322M lung it was 93.4%; in the assay on HOP-62 NSCLC it was 111%; in the assay with NCI-H460 lung it was 102%; in the assay with HOP-92 NSCLC, 74.6%. The growth in the assay with NCI-H522 lung is 89.9%; with A549/ATCC NSCLC it was 101%; with COLO 205 colon, 112%.
For the molecule `O=[N+]([O-])c1ccc(NC(=S)N/N=C/c2cc3ccccc3n3nnnc23)cc1`, the growth in the assay with NCI-H23 lung is 30.1%; in the assay with NCI-H226 lung, 72%; with NCI-H322M lung, 51.9%; in the assay on HOP-62 NSCLC it was 49.3%; with NCI-H460 lung it was 32.2%; with HOP-92 NSCLC, -5.68% (active). The growth in the assay with NCI-H522 lung is 35.4%; in the assay on A549/ATCC NSCLC, 55.6%; in the assay on 786-0 renal it was 61.6%; in the assay with COLO 205 colon, 96.9%.
Take `N#CC1C(C#N)C(C(=O)c2ccc(Br)cc2)N2c3ccccc3C=CC12` (centres undefined): the growth is 79.2% in the assay with NCI-H23 lung; 64.7% with NCI-H226 lung; 93.4% with NCI-H322M lung; 75.1% in the assay on HOP-62 NSCLC; 96.2% with NCI-H460 lung; 55.5% in the assay with HOP-92 NSCLC. Besides, the values for the growth in the assay on NCI-H522 lung, in the assay on A549/ATCC NSCLC and in the assay with COLO 205 colon were 78.6%, 65.8% and 3.37% (active), respectively.
